HP1b chromo inh: HTS for Inhibitors of HP1-beta Chromodomain Interactions with Methylated Histone Tails. Chromobox protein homolog 1 (Homo sapiens), P83916. AlphaScreen HP1-beta / biotin-H3K9me3 peptide binding. Potency, µM (titrated, usually from 114 µM), most hits filed as inhibitors. actives 0.56% (n = 390,000). AID 540317, 2011; also: nearly all actives have a fitted effect of over 70% in size
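Compound inhibition of the preformed complex between 50 nM HP1-beta and 50 nM biotinylated H3K9me3 peptide was read by AlphaScreen. Buffer was PBS pH 7.4 with 0.01% Tween-20. Incubations ran 30 min at room temperature, with 10 ug/mL donor/acceptor beads.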
Six1-Eya2 blk: qHTS Assay for Inhibitors of the Six1/Eya2 Interaction; activity change, % (no concentration beside the values); Homeobox protein SIX1 (Homo sapiens) + Protein phosphatase EYA2 (Homo sapiens), …; AlphaScreen GST-Six1/His-Eya2 binding, biochemical; hits give low values; actives 0.56% (n = 360,000); in the data active = activity change below about -65%; inconclusive = mostly about -30% to -63%
Target sequence (O00167 whole entry, looked up): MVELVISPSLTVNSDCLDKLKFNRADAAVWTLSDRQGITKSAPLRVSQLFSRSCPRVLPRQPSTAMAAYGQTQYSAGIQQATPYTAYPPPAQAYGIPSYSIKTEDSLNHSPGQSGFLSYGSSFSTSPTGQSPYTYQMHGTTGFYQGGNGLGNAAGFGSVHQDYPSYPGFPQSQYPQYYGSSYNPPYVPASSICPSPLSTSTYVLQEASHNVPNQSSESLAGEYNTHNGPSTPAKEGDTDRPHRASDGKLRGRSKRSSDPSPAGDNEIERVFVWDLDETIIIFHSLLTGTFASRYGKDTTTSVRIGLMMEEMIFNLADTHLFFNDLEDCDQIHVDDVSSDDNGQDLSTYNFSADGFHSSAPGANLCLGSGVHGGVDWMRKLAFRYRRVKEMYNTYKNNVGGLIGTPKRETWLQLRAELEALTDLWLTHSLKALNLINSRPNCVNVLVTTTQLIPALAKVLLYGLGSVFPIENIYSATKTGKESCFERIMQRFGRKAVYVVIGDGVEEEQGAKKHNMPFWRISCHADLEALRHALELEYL
Target sequence (Q15475 whole entry, looked up): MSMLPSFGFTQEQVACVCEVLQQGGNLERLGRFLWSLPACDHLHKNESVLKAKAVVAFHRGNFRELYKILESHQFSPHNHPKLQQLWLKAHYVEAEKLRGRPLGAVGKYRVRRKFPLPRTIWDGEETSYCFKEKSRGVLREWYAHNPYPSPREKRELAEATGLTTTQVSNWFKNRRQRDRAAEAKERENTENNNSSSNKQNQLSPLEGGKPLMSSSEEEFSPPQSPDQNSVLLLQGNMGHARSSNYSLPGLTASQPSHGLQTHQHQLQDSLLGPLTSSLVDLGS
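Six1/Eya2 binding was read as AlphaScreen signal after compounds were pinned into GST-Six1 plus His-tagged Eya2 (5X stock 250/500 nM) in pH 8.0 Tris/NaCl/TCEP buffer, beads added, then incubated 1 h, 37 C, dark.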
G9a block: qHTS Assay for Inhibitors of Histone Lysine Methyltransferase G9a | actives 8.8% (n = 350,000) | Potency, µM (highest dose often 102 µM), usual class: inhibitors | AID 504332, 2011 | G9a H3K9 monomethylation, AlphaScreen, 2 h; also: nearly all actives have a fitted effect of over 75% in size
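G9a (20 nM) was preincubated 15 min with compound, then reacted 2 h at room temperature with 500 nM biotin-H3K9 peptide and 20 µM SAM. Monomethyl-H3K9 detected by AlphaScreen using anti-H3K9me1 antibody.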
BAZ2B inh: qHTS Assay for Inhibitors of BAZ2B; Potency, µM (doses to about 114 µM), hits mostly inhibitors; Bromodomain adjacent to zinc finger domain protein 2B (Homo sapiens), Q9UIF8; AlphaScreen BAZ2B-H3K14Ac peptide displacement; actives 4.4% (n = 360,000); also: nearly all actives have a fitted effect of over 60% in size
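In this displacement format the biotinylated H3(5-23) peptide acetylated at Lys14 serves as ligand at 50 nM, with BAZ2B at 50 nM in PBS pH 7.4 containing 0.01% Tween-20. Donor and acceptor beads are 10 ug/mL final.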
CtBP-E1A inh: qHTS Assay for Inhibitors of the CtBP/E1A Interaction. actives 0.49% (n = 340,000). activity change, % (no concentration beside the values). AlphaScreen GST-E1A/His-CtBP binding, 1536-well; hits give low values. CtBP / adenovirus E1A interaction (AlphaScreen). AID 651724, 2012; in the data active = activity change below about -65%; inconclusive = mostly about -30% to -63%
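Homogeneous bead-based format: GST-tagged E1A captured on glutathione donor beads, His-tagged CtBP on nickel acceptor beads; compounds precede bead addition by 2 h at 37 °C.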
JMJD2A Tudor inh: qHTS Assay for Inhibitors of JMJD2A-Tudor Domain; Lysine-specific demethylase 4A (Homo sapiens), O75164; AlphaScreen JMJD2A-Tudor / H3K4me3 peptide binding; Potency, µM (highest dose often 114 µM), most hits filed as inhibitors; actives 4.4% (n = 390,000); AID 504339, 2011; also: nearly all actives have a fitted effect of over 50% in size
A number is an active result; i = inactive; ? = inconclusive; nt = no result given; [ ] = dose if it differs, or a comment. A selection: hits, their analogues and other compounds. The true share with any hit is near 10%. Unless noted, calls follow the shape of the dose curve; as a rule, active = well fitted inhibition curve with a large enough effect; inconclusive = small, poorly fitted or top-dose-only effect; inactive = no such curve, though single readings can be large or run the other way.

SMILES	HP1b chromo inh	Six1-Eya2 blk	G9a block	BAZ2B inh	CtBP-E1A inh	JMJD2A Tudor inh
COc1ccc(-c2[nH]ncc2/C=N\NS(=O)(=O)c2ccccc2)cc1OC	i	i	50µM	i	i	i
Cc1cccn2c(=O)cc(COc3cccc(NC(=O)COc4ccccc4)c3)nc12	i	nt	i	i	nt	i
Cc1ccc(C(=O)Nc2ccc(N3CCN(C)CC3)cc2)cc1C	i	i	70.8µM	i	nt	i
CCOc1ccc(CNC(=O)c2ccc3c(c2)nc2n3CCC(C)C2)cc1OC (centres undefined)	i	nt	i	i	nt	i
Cc1ccc(NC(=O)CSc2nc3ccc(NC(=O)CCc4ccccc4)cc3s2)cc1	i	nt	i	i	nt	i
Cc1cc(C)nc(/N=C2\NC(=O)CC(C(=O)O)N2c2ccc(F)c(Cl)c2)n1 (centres undefined)	nt	nt	i	i	nt	nt
O=C1CC(/C=C/c2ccncc2)=Nc2ccccc2N1	i	i	40µM	i	i	i
CC1CCN(C2=C(NS(=O)(=O)c3ccc(Cl)cc3)C(=O)c3ccccc3C2=O)CC1	?	i	5.62µM	4.47µM	?	44.7µM
COC(=O)C1=C(C(=O)OC)C2(OC1c1cccc(F)c1)C(=O)c1ccccc1C2=O (centres undefined)	i	i	25.1µM	i	i	i
C=CCNC(=S)NS(=O)(=O)c1cccs1	i	i	17.8µM	i	i	i
C#CCOCCOCCOCCNc1nc(N2CCN(C(=O)[C@H](CCCCN)n3cc(C(N)CO)nn3)CC2)nc(N2CCN(C(=O)[C@H](CCC(=O)O)n3cc(C(N)Cc4ccc(O)cc4)nn3)CC2)n1 (some centres undefined)	nt	nt	?	18µM	nt	nt
CCCCC(=O)NC(c1ccc(Cl)cc1)c1ccc2cccnc2c1O (centres undefined)	i	?	nt	nt	?	56.2µM
Cc1c(Cl)cccc1NC(=O)CN1C(=O)COc2ccc(S(=O)(=O)Nc3ccccc3)cc21	i	nt	i	i	nt	i
COc1ccc(Cl)c2c1[nH]c1nc(SCc3ccccn3)nnc12	i	-67	2µM	i	?	i
COc1ccc(-n2cc(C(=O)O)c(=O)cc2C)cc1	i	i	45µM	?	i	?
COCCn1c(=S)[nH]c2ncccc2c1=O	i	i	?	i	i	14.1µM
CCCN1C(=O)C2(c3ccccc31)c1c(oc3cc(C)c(C)cc3c1=O)C(=O)N2CCCOC (centres undefined)	i	nt	i	i	nt	i
Cc1cc(C)c2oc(-c3ccc(C)c(NC(=O)/C=C/c4ccco4)c3)nc2c1	?	nt	10µM	?	nt	56µM
C[C@@H]1CN([C@H](C)CO)S(=O)(=O)c2ccc(C#Cc3ccccc3F)cc2O[C@H]1CN(C)C(=O)c1ccc2c(c1)OCO2	nt	i	nt	nt	i	nt
COc1cc(OC)c(C2CC(=O)N3CN(C)CSC3=C2C#N)cc1OC (centres undefined)	i	i	1.3µM	i	i	4µM
COC(=O)c1cc2c(cc1NC(=O)c1cnn(-c3ccc(C)cc3)c1-n1cccc1)OCO2	i	nt	i	i	nt	i
O=C1C=C(c2c(O)ccc3ccccc23)c2ccccc2C1=O	25µM	i	nt	nt	i	40µM
O=C(CCNC(=O)N1CC(=O)Nc2ccccc21)NCc1ccccc1	nt	i	nt	nt	i	nt
CS(=O)(=O)c1ccc2c(c1)sc1nc(=O)c(/C=C3/C=CC(=O)C(O)=C3)c(N)n12	16µM	i	5µM	14µM	i	7.1µM
Cc1cc(NC(=O)CN2CCC(C)CC2)no1	?	i	3.55µM	nt	nt	5.01µM
COc1ccc(C(=O)OCC(=O)c2c(N)n(C)c(=O)n(C)c2=O)cc1OC	i	i	i	i	i	i
CN(C)CCOCCP(=O)(c1ccccc1)c1ccccc1	i	i	i	i	i	i
CCOC(=O)c1ccc(NC(=O)C(=O)NCc2ccc(/C=C(/C#N)C(=O)NCCOC)o2)cc1	i	i	i	i	i	i
O=C(NC1CCCCCC1)C(=S)N1CCOCC1	?	i	?	?	i	79µM
